# Compound activity deposited in PubChem BioAssay by National Center for Advancing Translational Sciences (NCATS).
# Only some compounds are listed: those with a hit (about 9.3% of all), similar ones and a draw of the others.
# NPC1 prom act: activates the NPC1 promoter; Huh7 NPC1 promoter luciferase reporter, 24 h; Potency, µM (titrated, usually from 9.22 µM), without a hit: at the top dose activation, hits mostly activators; actives 2.4% (n = 320,000); note: % of control where 0% means no effect; nearly all actives have a fitted effect of over 60% in size
#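 Stably transfected Huh7 (NPC1 promoter→luciferase), 1500 cells/well in Opti-MEM + 10% FBS, 2 h settle, then compound 24 h at 37 °C. Luminescence after 10 min with Amplite reagent.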
# ELG1 genotoxic: genotoxicity induction in ELG1-luciferase HEK293T cells; HEK293T ELG1-luciferase reporter, luminescence, 16 h; AID 504466; actives 1.3% (n = 330,000); Potency, µM (doses to about 46 µM), inactives show at the top dose activity change, positive = activation, usual class: activators; note: % of control where 0% means no effect; nearly all actives have a fitted effect of over 60% in size
#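 Step 1: seed 2,000 HEK293T ELG1-luciferase cells per well. Step 2: add compound or DMSO, incubate 16 hr at 37 °C. Step 3: ONE-Glo, 30 min at room temperature, read luminescence.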
# ELG1 DNA repair: blocks ELG1-dependent DNA repair in HEK293T cells; HEK293T ELG1-luciferase reporter, luminescence, 16 h; DNA damage induced by 5-fluorouridine; Potency, µM (top dose mostly 46.1 µM), inactives show top-dose activity change, negative = inhibition, actives largely listed as inhibitors; actives 2.3% (n = 330,000); AID 504467; note: % is set by controls: 0 for no effect and ±100 for the full control effect; nearly all actives have a fitted effect of over 55% in size
#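 Reporter activity after DNA damage by 5-fluorouridine is monitored. Compound-treated cells incubate 16 hr at 37 °C, then ONE-Glo is added for 30 min before luminescence reading.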
# FLuc modulator: inhibits or activates purified firefly luciferase, miR-21 counter-screen. P08659. purified FLuc, Km substrates, luminescence inhibition. Potency, µM (series often up to 57.5 µM), for inactives: top-dose activity change, negative = inhibition, hits mostly inhibitors. actives 6.9% (n = 360,000);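 note: plate controls were vehicle for no effect and reference inhibitor for full effect; nearly all actives have a fitted effect of over 55% in size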
# Target sequence (P08659 whole entry, looked up): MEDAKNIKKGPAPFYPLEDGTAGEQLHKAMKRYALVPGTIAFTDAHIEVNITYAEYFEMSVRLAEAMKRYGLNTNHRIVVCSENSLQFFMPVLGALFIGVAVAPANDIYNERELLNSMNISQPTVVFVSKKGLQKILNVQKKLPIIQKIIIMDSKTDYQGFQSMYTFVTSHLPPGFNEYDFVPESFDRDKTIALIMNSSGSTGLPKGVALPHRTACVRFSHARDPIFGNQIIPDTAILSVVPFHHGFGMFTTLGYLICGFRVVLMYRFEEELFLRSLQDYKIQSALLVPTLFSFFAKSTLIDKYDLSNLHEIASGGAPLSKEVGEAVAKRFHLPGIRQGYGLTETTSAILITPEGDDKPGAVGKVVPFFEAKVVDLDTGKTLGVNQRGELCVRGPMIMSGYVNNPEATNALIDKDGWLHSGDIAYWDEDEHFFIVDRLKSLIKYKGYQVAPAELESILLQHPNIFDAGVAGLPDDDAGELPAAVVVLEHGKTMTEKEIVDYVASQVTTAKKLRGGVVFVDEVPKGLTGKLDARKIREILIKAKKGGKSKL
#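 Purified P. pyralis luciferase (10nM final) with 10uM D-luciferin and 10uM ATP (Km levels) in 50mM Tris acetate pH 7.5, 10mM Mg acetate, 0.01% Tween-20, 0.05% BSA; qHTS 6-point titration, ~60 µM downward; luminescence read.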
# Rab9 promoter act: activators of Rab9 promoter; Huh7 Rab9 promoter-luciferase reporter, luminescence, 24 h; Potency, µM (top dose mostly 9.22 µM), inactives show top-dose activation, negative = inhibition, hits mostly activators; actives 2.8% (n = 320,000); note: % of control where 0% means no effect; nearly all actives have a fitted effect of over 60% in size
#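 Luciferase signal after 10 min detection reagent at ambient indicates Rab9 promoter upregulation; stably transfected Huh7 cells were treated 24 h with compound in DMSO at 37 °C, 5% CO2.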
# SMN2 splice up: enhancers of SMN2 splice variant expression | HEK293 SMN2-luciferase splicing reporter, luminescence, 30-36 h | Potency, µM (titrated, usually from 46.1 µM), for inactives: at the top dose activity change, positive = activation, hits mostly activators | actives 2.8% (n = 210,000) | AID 1458; note: % of control where 0% means no effect; nearly all actives have a fitted effect of over 55% in size
#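 HEK293 cells carry an SMN2 […]–luciferase reporter in which exon 7 inclusion puts luciferase in frame. Cells were plated 10-12 h before compound addition, then incubated 30-36 h at 37C. ONE-Glo luminescence was read; sodium butyrate at 4.5 mM final served as control.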
# * = called active by the depositor; ? = inconclusive; . = not tested or not shown; [ ] = dose if it differs, or a comment. Calls come from the whole dose curve; as a rule, active = well fitted curve in the direction sought with a large enough effect; inconclusive = small, poorly fitted or top-dose-only effect, or another doubt; inactive = no such curve, though single readings can be large; an effect the other way counts as inactive or inconclusive. Potency is the fitted concentration of half-maximal effect.
SMILES,NPC1 prom act,ELG1 genotoxic,ELG1 DNA repair,FLuc modulator,Rab9 promoter act,SMN2 splice up
COc1ccc(-c2cc(C(=O)N3CCN(c4ccccc4OC)CC3)no2)cc1,0%,0%,?,?,-10%,.
COc1ccc(C(C)(C)C)cc1NC(=O)C1=CC=CN2CCS(=O)(=O)N=C12,.,2%,?,.,.,.
COc1cc2ccccc2cc1C(=O)Nc1ccc(CN2CCOCC2)cc1,19%,-11%,?,15µM*,19%,.
COc1ccc(-c2cc(CS(=O)(=O)c3ccccc3)on2)cc1,3.2µM*,?,?,11µM*,3.2µM*,18µM*
O=C(Nc1cccc(C(F)(F)F)c1)c1cc(-c2ccc3c(c2)OCCO3)on1,.,.,.,1.5µM*,.,.
CCCc1ccc2oc(C(=O)NCCc3cnn(C)c3)c(C)c2c1,3.5µM*,?,?,13µM*,1.8µM*,.
COc1c(OC(C)=O)ccc(/C=C/c2ccc3cccc(OC)c3n2)c1[N+](=O)[O-],22%,6%,?,12µM*,21%,23%
Cc1ccccc1OCc1nc2ccccc2n1C,3.2µM*,?,?,8.5µM*,4µM*,.
O=C(/C=C/Nc1ccc(F)cc1F)c1cccs1,0.56µM*,?,?,0.11µM*,2µM*,0.4µM*
CCCCC1(C)OC(=O)C(=Cc2ccc(-c3ccc(Cl)c(C(=O)O)c3)o2)C(=O)O1 (configuration not stated),3%,0%,6%,?,-2%,.
COc1ccccc1-c1nnc(SCC(=O)Nc2cccnc2Cl)n1C,.,0%,-2%,.,.,.
CCOc1ccc(CC(=O)Nc2cccc(-c3ccc4nnc(C)n4n3)c2)cc1,-7%,?,?,-13%,0%,3%
CCN1CCN(c2ccc(Cl)cc2NC(=O)c2ccc(-n3nc(C)cc3C)cc2)CC1,-3%,-10%,15µM*,-1%,-3%,.
Cc1csc2ncc(C(=O)NCCc3ccccc3)c(=O)n12,?,21µM*,?,?,?,?
NS(=O)(=O)c1ccc(CCNC(=O)c2ccc(OCC3CCCO3)cc2)cc1 (configuration not stated),-4%,-5%,18%,1%,1%,.
O=Cc1ccccc1OCCOc1ccccc1C=O,0%,?,?,24µM*,3%,?
CCOC(=O)C(=CNc1ccc2c(c1)CCN2C(C)=O)C(=O)OCC,17%,-1%,0%,12µM*,28%,.
O=C(/C=C/c1ccc(Br)cc1)c1ccc(NC2=NCCCS2)cc1,1%,-14%,?,?,-4%,.
Cc1cccnc1NC(=S)NC(=O)c1oc2ccccc2c1C,1.8µM*,?,?,19µM*,3.2µM*,.
COC(=O)c1cc(Nc2cc(C)c3c(O)cccc3n2)cc(C(=O)OC)c1,10%,-6%,?,?,0%,.
CCOC(=O)CC(=O)CSc1nnc2sc3ccccc3n12,3%,4%,?,?,3%,-10%
COc1ccc(OC)c(-c2nc3c(C)n[nH]c(=O)c3[nH]2)c1,-1%,-29%,6.5µM*,-1%,-6%,-38%
O=c1[nH]c(N/N=C\c2ccc3c(c2)OCO3)nc2ccccc12,0.79µM*,?,?,3.8µM*,0.56µM*,8.9µM*
COc1cc2c(cc1OC)CN(c1nc(CN3CCCC3)nc3sc(C)c(C)c13)CC2,3%,-7%,?,-2%,-2%,-8%
CSc1ccc(N=Nc2c(C)[nH]n(C)c2=O)cc1,2%,?,0%,19µM*,18%,.
SMILES,NPC1 prom act,ELG1 genotoxic,ELG1 DNA repair,FLuc modulator,Rab9 promoter act,SMN2 splice up
Clc1ccc2[nH]c3c(NCC4CCCO4)ncnc3c2c1 (configuration not stated),0%,-9%,?,?,1%,.
COc1ccc(-c2cc(C(=O)N3CC(C)CC(C)C3)c3ccccc3n2)cc1OC (configuration not stated),-1%,2%,?,?,-1%,.
CNC(=O)c1cc2c(s1)-c1ccccc1CC2,?,?,?,19µM*,?,7.9µM*
Cc1ccc(S(=O)(=O)CCC(=O)c2ccc(F)cc2)cc1,-2%,-3%,8%,3%,10%,.
CCOc1ccc(OCC)c(NC(=O)CSc2nc3c(c(=O)n(C)c(=O)n3C)n2C(C)C)c1,0%,-9%,12µM*,-2%,3%,.
Cc1nnc(SCc2ccc(F)cc2Cl)s1,3.5µM*,?,?,24µM*,?,?
O=C(Nc1ccccc1C(=O)O)/C(=C/c1ccc([N+](=O)[O-])cc1)NC(=O)c1ccc(Br)o1,-7%,-5%,1%,?,-2%,-29%
Cc1ccc(C(=O)N2CCN(S(=O)(=O)c3ccc(Br)cc3)CC2)o1,0%,-3%,-2%,-1%,0%,.
COc1ccc(Nc2nc(-c3cccs3)cs2)c(OC)c1,?,5.2µM*,?,4.8µM*,2.2µM*,.
Nc1ccccc1C#Cc1ccccc1,?,?,?,6.7µM*,26%,32%
CCCn1c(=O)sc2cc(NC(=O)c3ccc(OC)c(Br)c3)ccc21,.,.,.,-11%,.,1%
COc1ccc2c(c1OC)C(=O)OC2n1c(O)c(N=NC(C)=O)c2ccccc21 (configuration not stated),-2%,-1%,-2%,2%,-9%,.
CC(=O)Nc1nonc1-c1nnc(SCC(=O)Nc2ccc(C)c(Cl)c2)n1-c1ccccc1,.,.,.,-1%,.,.
O=C(Nc1nc(-c2ccc(S(=O)(=O)N3CCCC3)cc2)cs1)c1cccs1,-7%,-22%,8.2µM*,1%,-25%,.
CC(=O)Nc1ccc(NC(=O)c2oc3ccc4c(c3c2C)C(=O)CC(C)(C)O4)cc1,.,.,.,8.5µM*,.,.
COc1ccc(-c2cc(-c3cc(OC)ccc3O)[nH]n2)cc1,?,9.2µM*,?,24µM*,?,?
